# Measurements taken from PubChem BioAssay (NCI).
# This is part of a sample that, as a whole, favours compounds with a hit. Of some 83,000 tested, about 20% had one in any assay.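 The test compound was applied at a single concentration to cells in 96-well plates for 48 hours, and percent growth was recorded.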 A number with no mark means an inactive call. Activity calls are given as the source filed them. The calls were made as follows: active = growth percent below 10; inactive = the rest.
# System: OVCAR-5 ovarian
# Experiment: NCI-60 one-dose screen, 48 h (100 = growth as untreated, 0 = no growth, -100 = all killed)
# Details: 10 µM unless noted
row,Structure (SMILES),growth
1,COc1cc(OC)c(S(N)(=O)=O)cc1C(C)=O,107%
2,O=S(=O)(Nc1ccc2c(c1)OCO2)c1ccc(-c2cnc(C3CC3)o2)cc1,60.7%
3,COc1cccc2c1CN(C(=O)c1ccc(O)c(C(=O)N3Cc4ccc(OCCC[P+](c5ccccc5)(c5ccccc5)c5ccccc5)cc4C3)c1)C2,123%
4,O=S(=O)(Nc1ccc(I)cc1Cl)c1ccc(-c2cnc(C3CC3)o2)cc1,75.4%
5,C=C(C=O)[C@@H]1CC[C@]2(CO)CC[C@]3(C)[C@H](CC[C@@H]4[C@@]5(C)CCCNC(C)(C)[C@@H]5CC[C@]43C)[C@@H]12,88.7%
6,C=CCn1c(SCC(=O)Nc2ccc(C(=O)/C=C/c3cccc([N+](=O)[O-])c3)cc2)nnc1-c1c[nH]c2ccccc12,96.8%
7,CNC(=O)c1c(NC(=O)c2cccc(C(F)(F)F)c2F)sc2c1CCC(=O)C2,4.83% (active)
8,COc1ccc(C2c3sc4c(C)cccc4c3Oc3nc(CC(=O)Nc4ccccc4)[nH]c(=O)c32)cc1 (centres undefined),88.7%
9,COCCNc1ccc2ncc(C#Cc3cncc(C(=O)Nc4ccc(CN5CCN(C)CC5)c(C(F)(F)F)c4)c3)n2n1,3.94% (active)
10,CCN1CCN(C(=O)[C@]23CCC(C)(C)C[C@H]2C2=CC[C@@H]4[C@@]5(C)Cc6c([nH]c7ccccc67)C(C)(C)[C@@H]5CC[C@@]4(C)[C@]2(C)CC3)CC1,80.1%
11,CCn1c(SCC(=O)Nc2cccc(C(=O)/C=C/c3ccc(C)cc3)c2)nc2ccccc2c1=O,97.6%
12,CN1c2ccccc2Sc2cc(C=C(C#N)C#N)ccc21,38%
13,CN1CCN(Cc2ccc(NC(=O)c3cncc(C#Cc4cnn5cccnc45)c3)cc2C(F)(F)F)CC1,26%
14,N#Cc1cccc(/C(N)=N/C(N)=N/c2nc3ccccc3s2)c1,62.3%
15,NS(=O)(=O)c1ccc(Nc2nc(N/N=C/c3c[nH]c4ccccc34)nc(Nc3ccccc3)n2)cc1,87.8%
16,N#C/C(=C\c1ccc(-c2ccc(Cl)cc2Cl)o1)c1ccc(F)cc1,92.2%
17,O=C1/C(=C/C=C/c2ccco2)SC(=S)N1C1CCCCC1,94%
18,O=C(Nc1cccc(Cl)c1)Nc1nc2ccc([N+](=O)[O-])cc2o1,47.7%
19,COc1cccc(C(=O)Nc2cccc(C#Cc3cccc4[nH]nc(N)c34)c2)c1,69.2%
20,COc1cc(OC)c(S(N)(=O)=O)cc1C(=O)/C=C/c1ccc(Cl)cc1,17.2%

row,Structure (SMILES),growth
1,COc1cc2nc(Cl)nc(Nc3cccc(C4=Nc5c(N)nc(N)nc5NC(c5ccc(Br)cc5)C4)c3)c2cc1OC (centres undefined),113%
2,CC1=N[C@@H]2CN(C(=O)OC(C)(C)C)C[C@@H]2n2c1cc1ccccc1c2=O,107%
3,O=S(=O)(NCCNc1nccc(-n2cnc3ccccc32)n1)c1ccc(Br)cc1,94%
4,Cc1cc(-c2ccc(Cl)cc2)n(Cc2nnc(SCC(=O)Nc3ccc(S(N)(=O)=O)cc3)n2C2CCCCC2)n1,107%
5,COc1cc(OC)cc(C(=O)Nc2sc3c(c2C(N)=O)CCC(=O)C3)c1,48.3%
6,COc1cccc2cc(-c3cc4ccccc4[nH]3)/c(=N\NC(=O)c3ccc(Cl)cc3)oc12,49.2%
7,CC(C)(C)c1ccc(CC(=O)Nc2sc3c(c2C(N)=O)CCC(=O)C3)cc1,7% (active)
8,c1cn2c(ccc3nc(-c4cn[nH]c4)c4c(c32)CCCC4)n1,99.4%
9,COc1cc(-c2nn(C(C)(C)C)cc2-c2ccnc(NCCCNS(=O)(=O)c3ccc(F)cc3)n2)ccc1Cl,82.3%
10,Clc1nc2ccccc2nc1-c1nnc(C2CCCCC2)o1,107%
11,CCCn1cnc2c(c1=N)C(c1ccc(F)cc1)c1sc3c(CC)cccc3c1O2 (centres undefined),23.3%
12,COc1ccc(-n2c(/C=C3\C(=O)Nc4ccccc43)ccc2CO)cc1,107%
13,N#Cc1ccccc1Cn1c2nc(=N)c3ccccc3c-2nc2ccccc21,78.6%
14,COc1cc2nc(Cl)nc(Nc3cccc(C4=Nc5c(N)nc(N)nc5NC(c5ccc(F)cc5)C4)c3)c2cc1OC (centres undefined),107%
15,CCn1c2ccccc2c2cc(-n3nncc3-c3ccccc3)ccc21,35.4%
16,CCCn1cnc2c(c1=N)C(c1ccc(Cl)cc1)c1sc3c(CC)cccc3c1O2 (centres undefined),29%
17,Cc1ccc(C2=Nn3c(nnc3-c3ccccc3)SC2)cc1,62.9%
18,Cc1ccc2sc3c(c2c1)OC(N)=C(C#N)C3c1ccc(Cl)cc1 (centres undefined),93.4%
19,Cc1ccc(NC(=O)N[C@@H](Cc2cc(F)cc(F)c2)C(=O)NC2C(=O)N3C[C@H](O)C[C@H]3C(=O)N3CCCC[C@H]3C(=O)N[C@@H](CO)C(=O)N3C[C@H](C)C[C@H]3C(=O)O[C@H]2C)c(F)c1 (some centres undefined),43.8%
